Compound activity: PubChem, National Center for Advancing Translational Sciences (NCATS)
HT1080NT lethal: qHTS for induction of synthetic lethality in tumor cells producing 2HG: qHTS for the HT-1080-NT fibrosarcoma cell line | HT-1080-NT fibrosarcoma viability, CellTiter-Glo ATP luminescence, 48 h | Potency, µM (doses to about 46.1 µM), inactives show top-dose activity, negative = less viability, actives largely listed as cytotoxic | 1.6% of 360,000 active;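 note: NT is the 2HG producing partner of a matched IDH1 knockdown line; potency is the fitted concentration of half-maximal effect; 0% = DMSO-treated cells and -100% = media-only wells without cells; nearly all actives have a fitted effect of over 55% in size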
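Viability by CellTiter-Glo luminescence after 48 h compound exposure at 37C of HT-1080-NT cells (750/well, RPMI, 5% FBS). % activity scaled between DMSO wells and medium-only wells, then curve-fitted and categorized by curve class.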
KB-V1 MDR tox: qHTS assay for MDR1-selective chemotherapeutics: Primary screen using the drug-selected MDR subline cells KB-V1. KB-V1 MDR cells viability, CellTiter-Glo, 72 h. Potency, µM (doses to about 46.1 µM), actives largely listed as cytotoxic. AID 1347076, 2019. 3.4% of 400,000 active; note: potency is the fitted concentration of half-maximal effect; nearly all actives have a fitted effect of over 60% in size
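Compound-treated KB-V1 multidrug-resistant cells, 72 h, 37 degrees C; viability by CellTiter-Glo. Fitted qHTS curves give the values.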
HT1080 IDH1KD tx: qHTS for induction of synthetic lethality in tumor cells producing 2HG: qHTS for the HT-1080-IDH1KD cell line; HT-1080 IDH1 knockdown viability, ATP luminescence, 48 h; Potency, µM (series often up to 46.1 µM), for the others: at the highest dose activity, negative = toxicity, most hits filed as cytotoxic; 2% of 360,000 active; AID 686971, 2013;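 note: potency is the fitted concentration of half-maximal effect; 0% = DMSO wells and -100% = cell-free medium wells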
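Using the IDH1-knockdown HT-1080 line run in the same batch and compound series as the NT line, viability after 48 h at 37 °C was determined by CellTiter-Glo luminescence and expressed as % activity.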
KB-3-1 cytotox: qHTS assay for MDR1-selective chemotherapeutics: Primary screen using the parental adenocarcinoma cell KB-3-1; 1.4% of 400,000 active; Potency, µM (titrated, usually from 46.1 µM), hits mostly cytotoxic; KB-3-1 viability, CellTiter-Glo ATP luminescence, 72 h; note: potency is the fitted concentration of half-maximal effect; nearly all actives have a fitted effect of over 60% in size
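Using CellTiter-Glo luminescence, growth of non-resistant KB-3-1 adenocarcinoma cells is assessed 72 h after pin-tool compound addition at 37 °C. Normalized responses across the concentration series yield fitted curves.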
IL-1B inflam inh: qHTS for Inhibitors of Inflammasome Signaling: IL-1-beta AlphaLISA Primary Screen | activity change, % at 57.5 µM | 4.7% of 360,000 active | THP-1 LPS/ATP IL-1B secretion, AlphaLISA, 16 h; hits give low values | AID 743279, 2014; in the data active = activity change below about -50%; inconclusive = mostly about -30% to -49%
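Secreted IL-1B measured by AlphaLISA bead assay after 16 h compound exposure of THP-1 cells; compounds (final up to 57.5 uM) added 1 h before LPS (250 ng/mL) and ATP (1.25 mM) stimulation; lower signal means less secretion.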
An asterisk follows results filed as active; i = inactive; ? = inconclusive; . = no result given. This is a sample that favours compounds with a hit; in the whole collection about 8.8% have one here. Unless noted, calls come from the whole dose curve; as a rule, active = well fitted curve in the direction sought with a large enough effect; inconclusive = small, poorly fitted or top-dose-only effect, or another doubt; inactive = no such curve, though single readings can be large; an effect the other way counts as inactive or inconclusive. Unless noted, % is set by controls: 0 for no effect and ±100 for the full control effect.

SMILES	HT1080NT lethal	KB-V1 MDR tox	HT1080 IDH1KD tx	KB-3-1 cytotox	IL-1B inflam inh
CCc1ccc(C(c2ccccc2)c2c[nH]c3ccc(C)cc23)s1 (stereo not drawn)	.	i	.	i	.
COCCCn1c(C)cc(C(=O)COC(=O)C23CC4CC(CC(O)(C4)C2)C3)c1C	7.0%	i	2.8%	i	2.5
c1ccc(-c2nc(-n3ccnc3)nc(-n3ccnc3)n2)cc1	-6.0%	?	-24.5%	i	-84.2*
Cc1ccc(C(=O)N2CCN(Cc3nc4sc5c(c4c(=O)[nH]3)CCCC5)CC2)cc1	7.1%	16.4µM*	12.2%	?	8.6
CCC1=Nc2cc(C(=O)NCc3ccco3)ccc2Sc2ccc(C)cc21	1.3µM*	0.164µM*	1.3µM*	?	2.7
Cc1ccc(Cl)cc1NC(=O)c1cc2ccccc2cc1O	4.11µM*	?	?	9.2µM*	-89.6*
COC(=O)C1=CN(c2ccc(OC)cc2OC)C(N)=C(C#N)C1c1cccc([N+](=O)[O-])c1 (stereo not drawn)	?	2.31µM*	?	2.06µM*	115.6
CN(Cc1ccc(Cl)cc1)C(=O)CCl	?	?	16.4µM*	16.4µM*	-103.4*
COc1cccc(-c2cc(C(F)(F)F)nc(N3CCN(c4ccccc4)CC3)n2)c1	?	16.4µM*	3.2%	?	-4.6
Cc1cc(Br)ccc1NC(=O)CN(C)C(=O)c1ccc(-n2cncn2)c([N+](=O)[O-])c1	2.4%	i	-6.2%	i	?
O=C(CNCC1CCCO1)Nc1ccccc1N1CCCCCC1 (stereo not drawn)	5.5%	6.51µM*	1.0%	i	8.1
COc1ccc(/C=C/C(=O)c2ccc(C)c([N+](=O)[O-])c2)cc1O	-12.3%	?	?	?	?
FC(F)(F)COc1nc(N2CCOCC2)nc(N(c2ccccc2)c2ccccc2)n1	?	?	?	i	-4.8
CCOC(=O)C1(CCc2ccccc2)CCN(Cc2ccc(O)cc2)CC1	-4.5%	i	-13.4%	i	-22.7
CC1=NN(C(=O)COc2ccccc2C)C(O)(c2ccc(Cl)cc2)C1 (stereo not drawn)	0.0%	13µM*	9.1%	i	-12.1
O=C1NC(c2ccccc2)=C(c2ccc3ccccc3n2)C(c2ccccc2)N1 (stereo not drawn)	-10.0%	i	-14.1%	i	3.4
CC(C)OC(=O)N(C)C[C@@H]1OCc2cnnn2CCCC(=O)N([C@@H](C)CO)C[C@H]1C	3.7%	i	23.8%	i	0.3
O=c1c2cc(N3CCOCC3)ccc2[nH]c(=S)n1CCCN1CCCC1	-1.0%	?	9.5%	i	38.1
O=S(=O)(c1cccs1)N1CCN(CC(O)COc2cccc(Br)c2)CC1 (stereo not drawn)	3.6%	14.6µM*	2.2%	?	-8.8
COc1cccc(N2[C@@H](CC(=O)O)c3ccc(/C=C/C(=O)O)cc3S2(=O)=O)c1	0.0%	i	11.5%	i	21.5
OCCNc1nc(NCc2ccccc2)c2ccccc2n1	?	i	?	?	-98.5*
CC1CCC(C(C)C)C(OC(=O)Cn2c(-c3ccccc3)[n+](C)c3ccccc32)C1 (stereo not drawn)	?	i	9.2µM*	14.6µM*	-102.7*
CC(C)C[C@H](NC(=O)OC(C)(C)C)C(=O)N[C@@H](CO)[C@H](O)[C@@H]1C[C@@H]1C(=O)NC1CCCCC1	-1.8%	10.3µM*	1.3%	i	-1.1
CN(C)/C=N/c1nc2nccc(-c3ccc(F)cc3)n2n1	23.5%	i	20.6%	i	8.0
CCOC(=O)N1CCC(N2CCCC(C(=O)c3ccc4cc(OC)ccc4c3)C2)CC1 (stereo not drawn)	?	i	?	i	-161.7*
SMILES	HT1080NT lethal	KB-V1 MDR tox	HT1080 IDH1KD tx	KB-3-1 cytotox	IL-1B inflam inh
COc1c(O[C@@H]2O[C@H](CO)[C@@H](O)[C@H](O)[C@H]2O)cc2c(c1OC)-c1ccc(SC)c(=O)cc1C(NC(C)=O)CC2 (stereo partly drawn)	?	i	?	i	40.5
O=S(=O)(c1ccc(Br)cc1)c1nc(-c2ccco2)oc1SCc1ccccc1F	.	i	.	i	.
Cc1cc(C(=O)N/N=C/c2ccc3c(c2)OCO3)c2ccccc2n1	?	?	4.11µM*	2.59µM*	99.2
O=C(Nc1nnc(SCc2ccc(F)cc2)s1)C1Cc2ccccc2CN1C(=O)c1ccco1 (stereo not drawn)	-5.9%	i	-14.5%	i	-78.0*
C[C@H](C[C@H](O)[C@H]1OC1(C)C)C1=C2C[C@H](O)C3[C@@]4(C)CCC(=O)C(C)(C)C4CC[C@]3(C)[C@@]2(C)CC1 (stereo partly drawn)	?	3.66µM*	?	?	-7.0
O=C(Nc1nc2nc(-c3ccccc3)cc(-c3ccccc3)n2n1)c1ccco1	?	i	25.9µM*	?	-3.5
CCOC(=O)c1ccc(NS(=O)(=O)c2c(C)[nH]c(C)c2C(=O)N2CCCCC2)cc1	-4.0%	i	-7.0%	i	1.6
O=C(NCC(=O)N1CCC(Cc2ccccc2)CC1)c1ccc(Cl)cc1	-2.9%	.	0.1%	.	-52.0*
COc1ccccc1NC(=O)C1=C(C)Nc2nc(SCc3ccccc3Cl)nn2C1c1ccncc1 (stereo not drawn)	.	i	.	i	.
CC(C)(C)c1cc(NC(=O)C2(C)CCN2C(=O)C2(c3ccccc3)CC2)no1 (stereo not drawn)	-2.5%	i	-23.6%	i	8.9
O=C1CCCN1C(=O)CSc1nnnn1-c1cccc(F)c1	1.3%	i	9.3%	i	10.4
CC1CN(C(=O)CNC(=O)Cc2cccc3ccccc23)CC(C)O1 (stereo not drawn)	5.4%	i	2.1%	i	9.5
COc1cccc(/C=C2\SC(=S)N(CC3CCCO3)C2=O)c1 (stereo not drawn)	1.6%	i	-20.0%	i	-70.7*
COc1cc(CN2CCCC(CO)(Cc3ccccc3C)C2)cc2c1OCO2 (stereo not drawn)	-29.4%	i	?	?	-62.8*
Cc1cccc(Cn2cc3c(=O)n(CC(=O)Nc4cccc(C)c4C)nc-3c3cc(F)ccc32)c1	.	i	.	i	.
CCCCCn1c(SCC(=O)OCC)nc2cc(C(=O)NCc3ccco3)ccc2c1=O	7.2%	20.6µM*	-1.9%	i	3.6
